CCT modulator – modulators of cytosolic chaperonin (CCT/TRiC) activity. purified chaperonin ATPase assay, HTRF ADP detection, 30 min. activity change, % (no concentration beside the values), hits read low. hit rate 0.3% among 360,000. AID 651819; in the data active = activity change below about -30%
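TRiC at 40 or 20 nM final (batch-dependent) in 30 mM Tris pH 7.4, 100 mM KCl, 5 mM MgCl2, 1 mM DTT, with compound at single 76 uM and 10 uM ATP, 30 min at 37 deg C. ADP detected by HTRF Transcreener, 665/615 ratio.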
VDR inh – inhibitors of human vitamin D receptor; P11473; VDR-SRC2-3 peptide fluorescence polarization, 2 h; Potency, µM, without a hit: max response, negative = inhibition, most hits filed as inhibitors; hit rate 0.93% among 400,000; note: potency is the fitted concentration of half-maximal effect
Target sequence (P11473 whole entry, looked up): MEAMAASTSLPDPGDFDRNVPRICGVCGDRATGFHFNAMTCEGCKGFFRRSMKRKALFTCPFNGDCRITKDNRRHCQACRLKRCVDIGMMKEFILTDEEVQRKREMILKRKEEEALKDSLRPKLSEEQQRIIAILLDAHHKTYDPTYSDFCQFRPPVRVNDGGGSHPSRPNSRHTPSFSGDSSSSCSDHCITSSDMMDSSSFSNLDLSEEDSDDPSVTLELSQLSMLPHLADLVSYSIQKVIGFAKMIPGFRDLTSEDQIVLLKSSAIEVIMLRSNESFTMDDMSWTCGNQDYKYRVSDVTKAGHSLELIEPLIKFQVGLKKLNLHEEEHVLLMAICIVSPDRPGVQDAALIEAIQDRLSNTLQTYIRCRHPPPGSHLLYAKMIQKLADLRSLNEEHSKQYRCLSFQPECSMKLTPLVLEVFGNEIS
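Fluorescence polarization assay measuring small-molecule disruption of VDR binding to the coregulator peptide SRC2-3. Compounds were pin-transferred (23 nl) into the reagent mix and incubated 2 h at room temperature before reading.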
Sfp PPTase inh – blocks B. subtilis Sfp PPTase activity | Biochemical Sfp PPTase activity, qHTS | Potency, µM, for the others: largest response in the series, negative = inhibition, hits mostly inhibitors | hit rate 3.5% among 310,000;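 note: the enzyme is Sfp with the accession as filed and its product quenches rhodamine fluorescence; potency is the fitted concentration of half-maximal effect; 0% = enzyme reaction without inhibitor and -100% = no enzyme wells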
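Step 1, compound plus 15 nM Sfp-PPTase, 15 min, room temperature. Step 2, add rhodamine-CoA (5 uM) and BHQ-2-YbbR (12.5 uM). Step 3, read 525/598 nm fluorescence at 0 and 30 min.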
G9a inh – G9a (human) methyltransferase inhibition | hit rate 8.8% among 350,000 | Q96KQ7 | Potency, µM (doses to about 102 µM), inactives show top-dose activity, negative = inhibition, hits mostly inhibitors | AID 504332 | G9a H3K9 monomethylation, AlphaScreen, 2 h; note: potency is the fitted concentration of half-maximal effect; nearly all actives have a fitted effect of over 75% in size
Target sequence (Q96KQ7 913-1193 limits assumed): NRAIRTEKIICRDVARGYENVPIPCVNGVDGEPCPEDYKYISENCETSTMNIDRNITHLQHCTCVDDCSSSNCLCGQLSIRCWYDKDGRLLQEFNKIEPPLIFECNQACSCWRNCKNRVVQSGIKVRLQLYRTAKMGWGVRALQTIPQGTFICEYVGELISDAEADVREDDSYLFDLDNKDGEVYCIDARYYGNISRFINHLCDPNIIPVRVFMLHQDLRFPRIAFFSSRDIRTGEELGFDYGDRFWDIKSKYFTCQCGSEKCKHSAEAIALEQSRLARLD
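Compounds were preincubated with 20 nM G9a for 15 min, after which biotinylated H3K9 peptide (500 nM) and SAM (20 uM) started a 2 h room-temperature reaction. Monomethylated product was quantified by antibody-based AlphaScreen chemiluminescence.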
MmCpn inh – inhibitors of Methanococcus maripaludis chaperonin TRiC (MmCpn) | Potency, µM (series often up to 76.9 µM), without a hit: at the top dose activity, negative = inhibition, most hits filed as inhibitors | purified Mm-Cpn ATPase, ADP Transcreener TR-FRET | hit rate 0.031% among 330,000 | AID 504842; note: potency is the fitted concentration of half-maximal effect; nearly all actives have a fitted effect of over 80% in size
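25 nM Mm-CPN + cpd, 10 min 37°C; + 10 uM ATP, 30 min 37°C; buffer 30 mM Tris pH 7.4, 100 mM KCl, 5 mM MgCl2, 1 mM DTT; Transcreener ADP HTRF detection 30 min RT.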
PLK1 PBD inh – inhibitors of human PLK1 polo-box domain binding; Plk1 PBD binding of FITC phosphopeptide, fluorescence polarization; Potency, µM, for the others: max response, negative = inhibition, most hits filed as inhibitors; hit rate 2.8% among 360,000; note: potency is the fitted concentration of half-maximal effect; series mostly up to about 57 µM; nearly all actives have a fitted effect of over 65% in size
An asterisk follows results filed as active; u = inconclusive; x = no result shown; ! = not active in a repeat; [ ] = dose if it differs, or a comment. A selection: hits, their analogues and other compounds. The true share with any hit is near 10%. Unless noted, calls come from the whole dose curve; as a rule, active = well fitted curve in the direction sought with a large enough effect; inconclusive = small, poorly fitted or top-dose-only effect, or another doubt; inactive = no such curve, though single readings can be large; an effect the other way counts as inactive or inconclusive. Unless noted, % is set by controls: 0 for no effect and ±100 for the full control effect.

SMILES	CCT modulator	VDR inh	Sfp PPTase inh	G9a inh	MmCpn inh	PLK1 PBD inh
Nc1nc(SCc2ccccc2)sc1C(=O)N1CCCCC1	1	x	x	x	x	-1%
O=C(CSc1n[nH]c(-c2ccco2)n1)Nc1ccc(Br)cc1	-2	-15%	21%	-2%	-1%	27µM*
Cc1cccc2c1-c1sc(C(=O)Nc3ccccc3N3CCN(C)CC3)cc1CO2	-2	-4%	35µM*	x	0%	-7%
CCOC(=O)C1CCN(C(=O)CSc2n[nH]c(-c3ccc(F)cc3)n2)CC1	x	8%	x	-30%[59 µM]	x	x
COCCCNC(=O)C(C)N1c2cccc3cccc(c23)S1(=O)=O (configuration not stated)	-2	71µM*	9%	27%[12.7 µM]	-7%	11µM*
O=C(Nc1cccc(Br)c1)c1ccc2nc(N3C(=O)CCC3=O)sc2c1	-1	9%	-5%	u	-22%	-11%
CCOc1cc(/C=C2\SC(=S)N(C(C(=O)O)c3ccccc3)C2=O)ccc1O (configuration not stated)	0	-20%	40µM*	45µM*	-2%	-18%
CCCN(CCC)CCCNC(=O)c1nn(C)c2c1CS(=O)(=O)c1ccccc1-2	x	12%	x	-44%[59 µM]	x	x
COc1ccc(S(=O)(=O)N2CCC(C(=O)NC3CC3)CC2)cc1	-1	3%	-3%	-9%	3%	0%
COc1ccc(C(=O)NCCc2c[nH]c3ccccc23)cc1S(=O)(=O)N1CCCCC1C (configuration not stated)	-3	-11%	x	2.8µM*	-2%	4%
Cc1ccc(N(CC2=NCCN2)c2cccc(O)c2)cc1	0	-2%	79µM*!	11%[12.7 µM]	-2%	1%
N#Cc1c(-c2ccncc2)c2c([nH]c1=S)CCCC2	0	-14%	5µM*	2.2µM*	-3%	27µM*
Cc1ccc(C(Nc2ccccn2)c2ccc3cccnc3c2O)cc1 (configuration not stated)	x	u	x	7.9µM*	x	x
CC1CCn2c(nc3cc(C(=O)NCCc4ccccc4)ccc32)C1 (configuration not stated)	x	7%	x	2%[59 µM]	x	x
COC(=O)c1ccc(CC(=O)c2c(C)cc(O)cc2O)o1	0	-14%	40µM*	45µM*	-2%	-20%
C=C(C(C)=O)C(O)c1ccco1 (configuration not stated)	x	-16%	u	x	x	x
FC(F)(F)Oc1ccc(NC(=S)NCCCN2CCOCC2)cc1	1	-7%	56µM*	50µM*	2%	12µM*
Cc1ccc(NC(=O)c2oc3ccc(S(=O)(=O)N(C)C4CCCCC4)cc3c2C)cc1Cl	x	0%	x	-2%[59 µM]	x	x
CCOc1ccc(OCC)c(NC(=O)Cn2ncc3c4ccccc4n(Cc4ccccc4)c3c2=O)c1	x	0%	x	10%[59 µM]	x	x
CC1=NN(c2ccc(C(=O)O)cc2)C(=O)/C1=C\c1ccc(OC(=O)c2cccs2)cc1	-3	u	u	32µM*	-4%	0.75µM*
Cc1ccc(C)c(C2NC(=O)c3ccccc3N2)c1 (configuration not stated)	-1	2%	8%	10%[12.7 µM]	1%	0%
C=CCn1c(SCC(C)=O)nnc1-c1cc(-c2ccccc2)sc1N	-3	-27%	-4%	11µM*	-6%	-16%
CC1CCN(CCCCOc2ccc(C(C)(C)C)cc2)CC1	0	-14%	-26%	40µM*	0%	0%
CS(=O)(=O)c1ccc(C(=O)Nc2ccc(N3CCCC3)cc2)c(Cl)c1	2	-4%	2%	10µM*	-2%	-10%
CCC(C)NC(=O)Cn1c(=O)n(-c2ccc(Cl)c(Cl)c2)c(=O)c2c(C)c(C(=O)N(CC)CC)sc21 (configuration not stated)	x	2%	x	9%[59 µM]	x	x
SMILES	CCT modulator	VDR inh	Sfp PPTase inh	G9a inh	MmCpn inh	PLK1 PBD inh
Nc1nc(-c2ccccc2Cl)cs1	0	u	x	x	x	19µM*
Cc1cc(OCCCSc2nc(-c3ccc(C(C)(C)C)cc3)nc3cc(=O)[nH]n23)ccc1Cl	x	10%	x	-1%[59 µM]	x	x
Cc1ccc(CCNC(=O)c2cn(C)c3ccc(S(=O)(=O)N4CCCCC4)cc3c2=O)cc1	x	-8%	x	6%[59 µM]	x	x
Cc1ccc(C)c(/C(O)=C2/C(=O)C(=O)N(CCN3CCOCC3)C2c2ccc(C)o2)c1 (configuration not stated)	-1	-22%	-18%	14µM*	0%	-11%
Fc1ccc(-n2nc(-c3ccccc3)c3cnc4ccccc4c32)cc1Cl	x	u	x	31%[59 µM]	x	x
CCn1nnnc1NCc1ccc(N2CCCC2)cc1	0	u	u	u	-2%	3.8µM*
Cc1ccc(NC(=O)CSc2nnc(N)s2)c(C)c1	x	-17%	x	-26%[59 µM]	x	x
N#Cc1ccccc1NC(=O)COC(=O)CCc1ccccc1	-2	-15%	8%	24%	-3%	-4%
COc1ccccc1/C=N/NC(=O)c1cccc2ccccc12	0	79µM*	13%	22%	-4%	15µM*
CCOC(=O)Cc1ccc(NC(=O)N2CC(C)Oc3ccc(Cl)cc32)cc1 (configuration not stated)	x	5%	x	-23%[59 µM]	x	x
O=C(Nc1nnc(-c2ccc(Br)cc2)o1)c1ccco1	2	-10%	x	-23%	-1%	-6%
CCc1cc(=O)[nH]c(SCc2nc(-c3ccc(C(F)(F)F)cc3)no2)n1	x	9%	x	0%[59 µM]	x	x
O=C(CC(NC(=O)C(F)(F)F)c1ccccc1)Nc1nnc(CCc2ccccc2)s1 (configuration not stated)	3	11%	18µM*	10µM*	-1%	u
O=C(O)c1ccc(N/N=C/c2ccc(-c3ccccc3Cl)o2)cc1	-1	-6%	7%	56µM*	-1%	u
Cc1ccc(-c2cc(C(=O)NC3=NCCS3)c3cc(Br)ccc3n2)o1	x	x	-92%	u	u	x
CCN(CCCNC(=O)c1cc2cc3cc(C)ccc3nc2s1)c1cccc(C)c1	x	7%	x	-44%[59 µM]	x	x
COc1cccc(C(=O)CC2(O)C(=O)Nc3ccc(Cl)cc32)c1 (configuration not stated)	x	8%	x	-28%[59 µM]	x	x

Screening results from PubChem BioAssay.
